Bioassay records as filed in PubChem BioAssay.
The list is not random: actives were taken first. Their share in the collection is about 5.3%.
BAZ2B block: inhibitors of human BAZ2B bromodomain; AlphaScreen BAZ2B-H3K14Ac peptide displacement; Potency, µM (titrated, usually from 114 µM), inactives show at the top dose activity change, negative = inhibition, actives largely listed as inhibitors; 360,000 compounds, 4.4% hits; also: potency is read from the fitted curve at half-maximal effect; % is scaled to controls: 0 for no effect and ±100 for the full control effect; nearly all actives have a fitted effect of over 60% in size
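AlphaScreen displacement: compounds (up to 110uM) incubated 30 min at room temperature with a preformed 50 nM BAZ2B/50 nM biotinylated H3K14Ac peptide complex in PBS pH 7.4 with Tween-20. Donor and acceptor beads at 10 ug/mL final added, 20 min light-protected before reading.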
HP1b binding inh: blocks HP1-beta chromodomain binding to methylated histone tails | P83916 | AlphaScreen HP1-beta / biotin-H3K9me3 peptide binding | Potency, µM (highest dose often 114 µM), for inactives: at the top dose activity change, negative = inhibition, usual class: inhibitors | 390,000 compounds, 0.56% hits; also: potency is read from the fitted curve at half-maximal effect; nearly all actives have a fitted effect of over 70% in size
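HP1-beta protein (50 nM final) preincubated 30 min at room temperature with biotinylated H3(1-18)K9me3 peptide (50 nM) in PBS pH 7.4, 0.01% Tween-20, then compound added for 30 min. AlphaScreen streptavidin donor/nickel chelate acceptor beads (10 ug/mL final), 30 min dark, luminescence read.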
TDP1 block: TDP1 (human) enzyme inhibition | Q9NUW8 | recombinant TDP1, AlphaScreen DNA substrate cleavage | Potency, µM (highest dose often 130 µM), for inactives: at the highest dose activity change, negative = inhibition, most hits filed as inhibitors | 350,000 compounds, 0.28% hits | AID 485290; also: potency is read from the fitted curve at half-maximal effect; % is scaled to controls: 0 for no effect and ±100 for the full control effect; nearly all actives have a fitted effect of over 40% in size
Target sequence (Q9NUW8 whole entry, looked up): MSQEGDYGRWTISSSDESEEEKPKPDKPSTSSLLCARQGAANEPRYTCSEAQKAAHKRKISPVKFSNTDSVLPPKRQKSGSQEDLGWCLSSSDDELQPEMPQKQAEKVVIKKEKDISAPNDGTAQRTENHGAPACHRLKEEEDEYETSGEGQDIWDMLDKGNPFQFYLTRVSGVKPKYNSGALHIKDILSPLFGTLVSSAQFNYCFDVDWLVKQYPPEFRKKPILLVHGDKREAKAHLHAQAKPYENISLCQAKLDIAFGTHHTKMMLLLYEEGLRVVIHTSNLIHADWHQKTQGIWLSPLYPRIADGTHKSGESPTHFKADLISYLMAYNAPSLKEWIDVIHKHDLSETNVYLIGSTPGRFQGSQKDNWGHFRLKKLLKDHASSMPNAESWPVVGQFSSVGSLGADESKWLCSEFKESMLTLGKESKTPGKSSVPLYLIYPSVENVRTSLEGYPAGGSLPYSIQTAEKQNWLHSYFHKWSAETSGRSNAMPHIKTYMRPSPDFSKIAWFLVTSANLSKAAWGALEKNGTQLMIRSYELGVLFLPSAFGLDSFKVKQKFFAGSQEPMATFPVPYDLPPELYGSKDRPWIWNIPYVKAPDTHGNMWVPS
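E. coli-derived human Tdp1, 1 nM final. Cpd preinc 15 min RT; substrate 15 nM final, 5 min RT; AS bead mix 10 ug/ml final, 10 min RT. Signal loss = tyrosine-FITC cleavage. No-enzyme wells = max signal.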
Six1-Eya2 inh: blocks human Six1 binding to Eya2. 360,000 compounds, 0.56% hits. AlphaScreen GST-Six1/His-Eya2 binding, biochemical; hits give low values. Q15475+O00167. activity change, % (concentration not given with the values); in the data active = activity change below about -65%; inconclusive = mostly about -30% to -63%; also: % is scaled to controls: 0 for no effect and ±100 for the full control effect
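AlphaScreen luminescence read after one hour at 37 °C in darkness. Pin-transferred compounds met GST-Six1 and His-Eya2 protein (5X stock 250 nM/500 nM) plus glutathione donor and Ni-chelate acceptor beads (5X, 50 ug/mL).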
JMJD2A Tudor inh: inhibitors of human JMJD2A Tudor domain. O75164. AlphaScreen JMJD2A-Tudor / H3K4me3 peptide binding. Potency, µM (highest dose often 114 µM), inactives show at the top dose activity change, negative = inhibition, hits mostly inhibitors. 390,000 compounds, 4.4% hits. AID 504339; also: potency is read from the fitted curve at half-maximal effect; % is scaled to controls: 0 for no effect and ±100 for the full control effect; nearly all actives have a fitted effect of over 50% in size
CtBP-E1A blk: blocks the CtBP interaction with E1A; activity change, % (no concentration beside the values); AlphaScreen GST-E1A/His-CtBP binding, 1536-well; hits give low values; 340,000 compounds, 0.49% hits; in the data active = activity change below about -65%; inconclusive = mostly about -30% to -63%; also: % is scaled to controls: 0 for no effect and ±100 for the full control effect
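AlphaScreen with 125 nM GST-E1A and 125 nM His-CtBP (5X stocks) in Tris pH 8.0, 300 mM NaCl, BSA, Tween 20, TCEP. Compounds preincubated 2 h at 37 deg C, then glutathione donor/nickel acceptor beads added for 1 h at 37 deg C in dark.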
An asterisk follows results filed as active; ? = inconclusive; . = not tested or not shown; [ ] = dose if it differs, or a comment. Unless noted, calls follow the shape of the dose curve; as a rule, active = well fitted inhibition curve with a large enough effect; inconclusive = small, poorly fitted or top-dose-only effect; inactive = no such curve, though single readings can be large or run the other way.

SMILES	BAZ2B block	HP1b binding inh	TDP1 block	Six1-Eya2 inh	JMJD2A Tudor inh	CtBP-E1A blk
COc1cc(OC)c(OC)cc1CN1CCc2nc(N3CCN(C)CC3)ncc2C1	?	21.2%	-3.8%	.	?	.
c1ccc(-c2ccccc2OCCCCN2CCCCCC2)cc1	50.1µM*	-38.6%	-11.0%	-0.2	22.4µM*	.
COc1ccc(C(N)c2csc(Nc3nncc4ccccc34)n2)cc1 (stereo not drawn)	.	.	.	1.5	.	-1.7
COc1cccc(CN2CCN(S(=O)(=O)c3ccc(Br)cc3)CC2)c1	-5.4%	41.0%	2.3%	-1.5	6.1%	9.2
COc1ccc(COC(=O)N/N=C2/C[C@@H](O)[C@@H](O)[C@@H]3[C@@H]4C(=O)N(C(C)(C)C)C(=O)[C@H]4CC[C@@H]23)cc1	.	.	6.9%[21 µM]	.	.	.
CCc1cc(C)cc(OCCNC(=O)c2ncn[nH]2)c1	50.1µM*	30.2%	6.2%	-28.4	?	9.9
N#Cc1ccc(OCCN2CCc3ccccc3C2)cc1	.	?	.	-3.3	25.1µM*	.
COc1cc2c(cc1OC)-c1cc(NCc3ccccn3)nc(=O)n1CC2	28.2µM*	10.0%	.	-78.4*	-24.0%[11.4 µM]	?
Cc1c(C(=O)OC(C)C(C)C[N+](C)(C)C)oc2ccccc12 (stereo not drawn)	-20.5%	14.5%	0.7%	4.7	56.2µM*	1.4
CCc1ccccc1NC(=O)CSc1nc2n[nH]c(C)c2c(=N)n1-c1ccc(OC)cc1	3.9%	33.5%	0.0%	-74.2*	-7.4%	-65.2*
N#Cc1nc(Nc2ccccc2)nc(NC2CCCCC2)n1	.	.	6.8%	.	-0.7%	.
Cc1c(C(=O)Nc2ccc(Br)cc2F)oc2ccc(S(=O)(=O)N3CCCCC3)cc12	4.4%	11.8%	2.6%	.	-24.5%	.
COc1ccc(-c2nc(=S)[nH][nH]2)cc1OC	56.2µM*	?	6.0%	0.1	2.82µM*	.
COC(=O)c1ccc(C(=O)OC)nc1	1.2%	24.3%	2.0%	1.4	-2.9%	6.1
COCCN(C(C)=O)c1nnc(-c2ccccn2)s1	56.2µM*	28.6%	2.9%	-5.8	-30.4%	-4.6
CCCCNC(=O)c1ccc(Cn2c(=S)[nH]c3c([nH]c4ccc(OC)cc43)c2=O)cc1	-4.6%	15.9%	-1.1%	1.9	-32.0%	3.0
COc1cccc(N2CCN(Cc3nc(N)nc(Nc4ccccc4OC)n3)CC2)c1	50.1µM*	18.3%	11.4%	-20.3	-26.7%[57.1 µM]	-16.3
Cc1cccc(S(=O)(=O)c2cn(Cc3ccccc3)c3cc(N4CCCCC4C)c(F)cc3c2=O)c1 (stereo not drawn)	-1.2%	6.3%	5.0%	.	-19.8%	.
COc1cccc(/C=N/NC(=O)c2cc3cc([N+](=O)[O-])ccc3s2)c1O	22.4µM*	?	1.1%	?	63.1µM*	?
COc1cc(CN2CCCC(C(=O)c3ccc4c5c(cccc35)CC4)C2)cc(OC)c1O (stereo not drawn)	39.8µM*	-19.9%	8.4%	-21.8	?	-2.4
COc1ccc(CNC(=O)CCc2c(C)nn(-c3ccc(N4CCCCC4)nn3)c2C)c(OC)c1	-31.2%	-8.0%	7.1%	.	89.1µM*	.
CCOC(=O)CN1C(=O)S/C(=C/c2ccc3c(c2)n(C)c(=O)n3C)C1=O	-2.6%	7.3%	5.6%	4.8	-30.6%	6.2
Cc1ccc(NC(=O)CCCCCNS(=O)(=O)c2ccc(C)cc2)cc1	1.4%	16.5%	3.8%	5.6	17.6%	-5.6
Cc1cccc(/C=N/n2c(COc3ccccc3)n[nH]c2=S)c1	?	4.4%	.	-7.2	?	.
COc1ccccc1C(=O)Nc1ccc(-c2cc(C(F)(F)F)nn2-c2ccccc2)cc1	-7.5%	33.7%	-7.1%	.	-0.7%	.
SMILES	BAZ2B block	HP1b binding inh	TDP1 block	Six1-Eya2 inh	JMJD2A Tudor inh	CtBP-E1A blk
CCCOCc1ccc(O)c2ncccc12	12.6µM*	34.8%	.	-69.8*	56.2µM*	-94.0*
Cc1ccc(-n2nc(CO)c(C(=O)NCc3cccs3)n2)cc1C	2.7%	15.8%	4.7%	.	-27.4%	.
CC[C@H](C)[C@H](NC(=O)[C@H](Cc1ccc(O)cc1)NC(=O)[C@@H](NC(=O)[C@H](CCCN=C(N)N)NC(=O)[C@@H](N)CC(=O)O)C(C)C)C(=O)N[C@@H](Cc1cnc[nH]1)C(=O)N1CCC[C@H]1C(=O)N[C@@H](Cc1ccccc1)C(=O)N[C@@H](Cc1cnc[nH]1)C(=O)N[C@@H](CC(C)C)C(=O)O	.	.	8.9%	.	.	.
Cc1cccc(Cn2nnc3c2C(=O)c2ccccc2C3=O)c1	12.6µM*	-26.0%	2.7%	?	-13.7%	-3.8
CCN(CC)CCC(c1cc(OC)c(OC)c(OC)c1)c1c(OC)cc(OC)c2c(C)cc(=O)oc12 (stereo not drawn)	8.6%	16.0%	3.8%	2.5	-24.8%	-1.4
CC(=O)c1cc2c(s1)c1cnn(Cc3ccccc3F)c(=O)c1n2C	.	.	-0.5%	.	-15.0%	.
Cc1ccc(-c2n[nH]c(=S)n2/N=C/c2c(C)nn(-c3ccccc3)c2C)cc1	-25.3%	10.1%	-5.3%	1.4	79.4µM*	-17.4
Cc1cc(-c2ccccc2)n2nc(-c3cccc(Br)c3)cc2n1	66.1%	112.9%	.	.	80.6%	.
CCCNS(=O)(=O)c1ccc(CCC(=O)N2CCCCC2)cc1	-0.6%	?	4.1%	7.4	20µM*	7.8
O=S(=O)(O)NC1CCCCC1	.	.	8.6%	.	.	.
COCC(=O)N1CCc2nc(COc3ccccc3)c3c(c2C1)CO[C@@H](C)C3	.	.	13.1%[12.3 µM]	.	.	.
COc1ccc(NC(=O)CSC2=Nc3ccccc3C3=NC(Cc4ccccc4)C(=O)N23)cc1Cl (stereo not drawn)	-10.2%	-0.4%	8.8%	.	-21.5%	.
Cc1nn(Cc2cccc(C(=O)O)c2)c(C)c1[N+](=O)[O-]	-12.3%	30.2%	.	-1.9	-8.5%	1.1
CO/N=C(\C(=O)O)c1csc(NN=C(C)C)n1	-19.2%	?	3.0%	-21.4	22.4µM*	-13.4
COc1cc(OC)c(NC(=O)c2ccc3nc(C(C)C)oc3c2)cc1Cl	-5.2%	22.5%[57 µM]	5.3%	.	7.7%	.
COC(=O)c1ccc(CCc2cc(O)ccc2O)cc1	.	?	.	-15.1	6.31µM*	-4.0
CC(=O)Nc1nc(N)n(-c2ccccc2)n1	?	4.8%	3.1%	-0.2	-33.8%	-2.7
COc1ccc(CN2CCN(Cc3ccco3)CC2)cc1	20µM*	20µM*	.	0.0	3.98µM*	0.0
O=C(NCCc1ccccc1)c1cc2sccc2n1Cc1ccc(F)cc1	-1.1%	26.3%	-3.8%	.	-9.9%	.
